The values below come from PubChem BioAssay AID449762 (Southern Research Specialized Biocontainment Screening …, 2010).

As a reminder, the inhibition is the change of the read-out against control, counted positive when it falls.

Hit rate of the full screen: of about 330,000 compounds, about 1,900 (0.58%) were called active. Not shown: some 4% with an inconclusive outcome. Not all results are given here. Measured potencies and affinities stand elsewhere. A number with no mark means an inactive call. No stated cut-off is given here; in the data, inconclusive means inhibition above about 70% without an active follow-up result; inactive means below that.

This test in a line: M. tuberculosis growth inhibition, HTS (AID 449762).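 Further: bacterial growth assessed after seven days of incubation.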 To be noted: M. tuberculosis H37Rv growth inhibition, 7H9 media; at 25 µM; active compounds read high.
`C[C@@H](CN1C(=O)C(=O)NC[C@@H]1Cc1ccc(O)cc1)NC(=O)Cc1ccccc1`: the inhibition was -2.19%. To `Cn1cccc1-c1cc(C(=O)N/N=C/c2ccc(F)cc2)[nH]n1` belongs -3.95%; to `Cc1sc2ncnc(N(C)Cc3ccco3)c2c1C`, -1.32%. As to `CN(Cc1ccco1)c1ncnc2ccc(-c3ccoc3)cc12`, the inhibition was 17.5%. With `C=CCOc1ccc(C2CC(C)=NN2c2ccccc2)cc1` (stereo not given) the figure was 3.55%; with `CCOC(=O)C1=NN(c2ccccc2)C(c2ccccc2)CC1=O` (stereo not given), 12.7%. To `O=C1c2ccccc2C(=O)N1c1ccc(Cl)cc1` belongs -5.93%; to `Cc1ccc(N2C(=O)C3C(c4ccccc4)(C2=O)C3(c2ccccc2)c2ccccc2)cc1` (stereo not given), 20.2%. To `O=c1c(Br)c(NCc2ccccc2)cnn1-c1ccc(F)cc1` belongs -5.73%; to `Cn1nnnc1Sc1ccc(C(=O)O)cc1[N+](=O)[O-]`, 2.4%. For `O=C(O)c1ccc(Sc2nnnn2-c2ccccc2)c([N+](=O)[O-])c1`, the inhibition is 3.58%.

For the compound `COc1ccc(C(=O)c2ccc(N3CCN(C4CC(=O)NC4=O)CC3)cc2)cc1F` (stereo not given), the inhibition was 0.26%.

For the compound `Cc1nc(Sc2ccccc2)c(C#N)c(C)c1[N+](=O)[O-]`, the inhibition was 3.11%.

Turning to `Nc1ncnc(Sc2ccccc2)c1[N+](=O)[O-]`, the inhibition was -0.35%.

On to `C=CCNC(=O)COc1cc(C)cc(C)c1C`, for which the inhibition is -2.5%. To `CCOc1ccc(CCNC(=O)Cn2c(=O)c3cccn3c3cccnc32)cc1` belongs -8.95%; to `Cc1ccc(Sc2c([N+](=O)[O-])ncn2C)cc1`, -9.59%.

`Cn1cnc([N+](=O)[O-])c1Sc1ccccc1`: the inhibition was -3.64%.

With `Cc1cc(OC(=O)C(c2ccccc2)c2ccccc2)c([N+](=O)[O-])c(=O)[nH]1`, the inhibition is 1.27%. With `CC1=NN2C(=N)/C(=C\c3cc(C)n(-c4ccccc4)c3C)C(=O)N=C2S1` the figure was -0.68%; with `NC(=O)CSc1n[nH]c(=O)n1CCc1ccccc1`, -5.89%; with `CCCCCCN1Cc2ccccc2C1`, 3.68%. To `O=c1ccsn1Cc1ccccc1` belongs 2.59%. On to `c1ccc(CCNCCCOc2cccc3ccccc23)cc1`, for which the inhibition was 40.1%. With `Cc1ccc(OCCCCNC(C)c2ccccc2)c(C)c1` (stereo not given) the figure was 7.81%; with `C#CCNC(=O)C1=C[C@H](c2ccc3c(c2)OCO3)C[C@H](OCc2ccc(CO)cc2)O1`, 6.55%; with `COc1ccccc1N1CCN(CC(=O)Nc2nc(C)c(C(=O)N(C)C)s2)CC1`, 0.78%. To `CN1CCN(c2nc(-c3cc4ccccc4o3)cs2)CC1` belongs 1.67%; to `Nc1nc(-c2cc3ccccc3o2)cs1`, 27.5%.

With `COc1ccc2[nH]c(C)c(CCN(Cc3cccs3)C(=S)Nc3ccccc3)c2c1`, the inhibition was -7.77%.

For the compound `CCCCn1cnc2c1c(=O)n(CC(=O)c1cc(C)n(C)c1C)c(=O)n2CC(C)C`, the inhibition is 5.57%. For `Cc1ccc(CN2CCN(Cc3ccc4c(c3)OCCO4)CC2CCO)cc1` (stereo not given), the inhibition is -5.47%.

With `O=C(c1nc2ccccc2[nH]1)c1ccccc1[N+](=O)[O-]`, the inhibition is 13%. To `c1ccc(N(c2ccccc2)c2nc(-n3ccnc3)nc(-n3ccnc3)n2)cc1` belongs -9.38%.

In the case of `CCCCNc1nc(-c2ccccc2)nc(-n2ccnc2)n1`, the inhibition is 10%.

Take `CN(c1ccccc1)c1nc(-n2ccnc2)nc(-n2ccnc2)n1`: the inhibition was 5.05%. For the compound `COc1nc(N(c2ccccc2)c2ccccc2)nc(-n2ccnc2)n1`, the inhibition was 34.2%. To `COC(=O)c1ccc(C2c3c(oc4ccc(F)cc4c3=O)C(=O)N2CCO)cc1` (stereo not given) belongs -6.43%; to `COc1ccccc1NC(=O)c1ccc2nsnc2c1`, 5.74%.

On to `CCN1C(=O)C(CC(=O)NCCc2ccccc2)N(NC(=O)c2cccnc2)C1=S` (stereo not given), for which the inhibition is 12%. As to `Clc1ccccc1N=C1SCCS1`, the inhibition is -6.64%. With `CSc1ncccc1C(=O)N(C)CC(=O)Nc1ccc(Cl)c(C(F)(F)F)c1` the figure was -3%. With `COc1ccccc1N1CCN(C(=O)C2CCN(S(=O)(=O)c3ccc(F)cc3)CC2)CC1` the figure was -1.53%; with `CC(=O)Nc1cc(C(=O)N2CCc3ccccc3C2)ccc1Sc1ccc(Cl)cc1`, 2.06%; with `Cc1nc2c(C)cccn2c(=O)c1NC(=O)c1cccs1`, -5.13%. For `C=CCNc1oc(-c2ccc(Cl)cc2)nc1C#N`, the inhibition was 47.3%.

For `C=CCNc1oc(-c2ccc(OC)cc2)nc1C#N`, the inhibition was 4.44%. To `NS(=O)(=O)c1ccc(NC(=O)CSc2nnc(Cc3cccs3)n2-c2ccccc2)cc1` belongs 10.1%; to `O=C(/C=C/c1ccccc1)N1CCN(c2ccccn2)CC1`, -12.8%.

As for `O=C1/C(=N\S(=O)(=O)c2cccs2)C([n+]2ccccc2)=C([O-])c2ccccc21`, the inhibition was -2.62%. For the compound `CCc1cc[n+](C2=C([O-])c3ccccc3C(=O)/C2=N\S(=O)(=O)c2cccs2)cc1`, the inhibition was 2.09%. To `CCCCC1(C(=O)OCC)CC(CN2CCOCC2)OC1=O` (stereo not given) belongs -5.65%; to `CN1CCN(c2ccc(NC(=O)c3cccs3)cc2)CC1`, 0.58%; to `COC(=O)C1=C(C)Nc2[nH]c(=S)[nH]c(=O)c2C1c1ccc(OC)cc1` (stereo not given), -7.09%. To `COc1cc(/C=N/Nc2nc(Nc3ccccc3)nc(N3CCCCC3)n2)ccc1OCC(=O)O` belongs 58.2%; to `O=C(O)COc1ccc(/C=N/Nc2nc(Nc3ccccc3)nc(N3CCCCC3)n2)cc1`, 23.6%.

In the case of `N/C(=N\OC(=O)CC1CCCCC1)c1ccc([N+](=O)[O-])cc1`, the inhibition was -1.51%. To `CCCn1c(=N)c(C(=O)NCC2CCCO2)cc2c(=O)n3cccc(C)c3nc21` (stereo not given) belongs -2.2%; to `CCOCCCn1c(=N)c(C(=O)NCc2ccc3c(c2)OCO3)cc2c(=O)n3cccc(C)c3nc21`, 68.2%. With `Brc1ccc(-c2csc(Nc3nc(-c4ccc(Br)cc4)cs3)n2)cc1` the figure was 8.54%. With `Brc1ccc(-c2csc(-c3ccncc3)n2)cc1` the figure was 36.4%. For `Cc1ccc(NC(=S)N2CCN(c3ccccn3)CC2)c(C)c1`, the inhibition was 5.35%.

As for `Cc1c(N=NC2=C(O)CC(C)(C)CC2=O)cc2c(c1[N+](=O)[O-])C(C)(C)CC2(C)C`, the inhibition is 6%. For the compound `O=[N+]([O-])c1ccc(Nc2ccc(F)cc2)nc1`, the inhibition is -2.27%. `COc1ccc(NC(=O)COC(=O)c2cc3c(s2)CCC3)cc1`: the inhibition is 9.83%. Turning to `NC(=O)c1ccc(NC(=O)COC(=O)c2cc3c(s2)CCC3)cc1`, the inhibition is 6.74%. For the compound `CCN1CCN(c2nc(C)c3c(n2)CC(C)CC3=O)CC1` (stereo not given), the inhibition is 11.3%. To `COC(=O)c1ccc(COc2cc([N+](=O)[O-])cc3cccnc23)o1` belongs -2.4%; to `COC(=O)c1ccc(COc2cc([N+](=O)[O-])cc3cccnc23)cc1`, 3.92%; to `O=C(CN1c2ccccc2Sc2ccccc21)N/N=C/c1ccc(Cl)cc1Cl`, 4%. On to `COc1ccccc1C(=O)NNC(=O)C12CC3CC(CC(C3)C1)C2`, for which the inhibition is -6.93%. With `Cc1cc(C)c2c(CN3CCN(Cc4ccccc4)CC3)cc(=O)oc2c1` the figure was 0.88%; with `Cc1ccc2c(CN3CCN(Cc4ccccc4)CC3)cc(=O)oc2c1C`, 3.31%.

Turning to `Fc1ccccc1N1CCN(C(c2ccncc2)c2nnnn2C2CCCC2)CC1` (stereo not given), the inhibition was -0.2%. With `O=C(NCCO)c1cccc(S(=O)(=O)N2CCCCC2)c1` the figure was -4.67%. To `CC1CC(C)CN(C(=O)CN2C(=O)NC3(CCCCCC3)C2=O)C1` (stereo not given) belongs 6.02%; to `CC(=O)CSc1nsc(SCC(C)=O)c1C#N`, -3.69%; to `CSc1snc(SCC(N)=O)c1C#N`, -0.39%. Turning to `N#Cc1c(SCC(=O)OCc2ccccc2)nsc1SCC(=O)OCc1ccccc1`, the inhibition is 14.1%. With `COC(=O)CSc1nsc(SCC(=O)OC)c1C#N` the figure was -0.76%. With `CCC(C)N(C(=O)COC(=O)c1nc2nc(C)cc(C)n2n1)C1CCS(=O)(=O)C1` (stereo not given) the figure was 5.26%; with `CCCOc1ccc(CC2CCC(=O)NC2=O)cc1` (stereo not given), 5.69%. On to `COc1ccc(CNS(=O)(=O)c2ccc3c(c2)NC(=O)C(C)S3)cc1` (stereo not given), for which the inhibition is 6.65%. For `CCc1c(C)sc(NC(=S)N2CC(C)OC(C)C2)c1C(=O)OC` (stereo not given), the inhibition was 3.86%. To `CCc1c(C)sc(NC(=S)N2CCN(S(C)(=O)=O)CC2)c1C(=O)OC` belongs 0.54%; to `CCN(CC(=O)NCc1ccc(Cl)cc1)C(=O)CN1C(=O)NC(C)(c2ccccc2)C1=O` (stereo not given), -3.75%.

In the case of `CCOC(=O)C(C)NC(=O)c1cn(-c2ccc(OC)cc2)c(=O)c2ccccc12` (stereo not given), the inhibition was 3.17%. To `CCC(C)NC(=O)c1cn(-c2cccc(OC)c2)c(=O)c2ccccc12` (stereo not given) belongs 4.02%; to `N#C/C(C(N)=O)=C1/SC=C(c2ccccc2)N1c1ccccc1`, -6.75%. To `NS(=O)(=O)c1ccc(NC(=S)NC(=O)c2ccc(Br)o2)cc1` belongs -3.72%. Regarding `Cc1ccc(S(=O)(=O)NC(=O)Nc2ccc(C)cc2C)cc1`, the inhibition is -6.63%. To `Cn1c(=O)c2c(ncn2CC(=O)Nc2ccc(N3CCOCC3)cc2)n(C)c1=O` belongs -5.62%; to `O=C(O)CN=CC1=C(O)CC(c2ccccc2)CC1=O` (stereo not given), 4.73%. Consider `N/C(Cc1ccc(Cl)cc1)=N\OC(=O)c1ccc2ccccc2c1`, for which the inhibition is 0.18%. To `N/C(Cc1ccc([N+](=O)[O-])cc1)=N\OC(=O)c1ccc([N+](=O)[O-])cc1` belongs 44.8%.
